# Inconclusive results are not listed. A number with no mark means an inactive call. Activity calls are given as the source filed them. Calls follow the shape of the full dose curve.
# Test: VSV-G qHTS counterscreen for inhibitors of MERS-S pseudo-typed particle cell entry
# Details: VSV-G pseudotyped particle cell entry, luciferase counterscreen; series mostly up to 57.1 µM
Structure (SMILES),Potency,"activity, negative = inhibition"
CCCCCCOC(=O)NC(=N)c1ccc(NCc2nc3cc(C(=O)N(CCC(=O)OCC)c4ccccn4)ccc3n2C)cc1,27.1 µM (active),
CC(C)OC(=O)[C@H](C)N[P@](=O)(CO[C@H](C)Cn1cnc2c(N)ncnc21)Oc1ccccc1,0.0271 µM (active),
CC[C@@]1(O)C(=O)OCc2c1cc1n(c2=O)Cc2cc3c(CN(C)C)c(O)ccc3nc2-1,0.0857 µM (active),
COc1c(OCCCN2CCOCC2)ccc2c3n(c(=NC(=O)c4cnc(N)nc4)nc12)CCN3,,-8.49% [at 11.2 µM]
CNC(=O)c1cc(Oc2ccc(NC(=O)Nc3ccc(Cl)c(C(F)(F)F)c3)c(F)c2)ccn1,15.2 µM (active),
C=CC(=O)Nc1cc(Nc2nccc(-c3cn(C)c4ccccc34)n2)c(OC)cc1N(C)CCN(C)C,30.4 µM (active),
N=C(N)c1ccc(OCCCCCOc2ccc(C(=N)N)cc2)cc1,10.8 µM (active),
C[C@H]1[C@H](OC(=O)CCC(=O)O)O[C@@H]2O[C@@]3(C)CC[C@H]4[C@H](C)CC[C@@H]1[C@@]24OO3,0.681 µM (active),
COc1cccc2c1C(=O)c1c(O)c3c(c(O)c1C2=O)C[C@@](O)(C(=O)CO)C[C@@H]3O[C@H]1C[C@H](N)[C@H](OC2CCCCO2)[C@H](C)O1 (stereo partly specified),inactive,
COc1cc([C@@H]2c3cc4c(cc3C(O[C@@H]3O[C@@H]5CO[C@@H](c6cccs6)OC5[C@H](O)[C@H]3O)C3COC(=O)[C@@H]32)OCO4)cc(OC)c1O (stereo partly specified),0.192 µM (active),
O=C1CCc2ccc(OCCCCN3CCN(c4cccc(Cl)c4Cl)CC3)cc2N1,13.6 µM (active),
COc1cccc2c1C(=O)c1c(O)c3c(c(O)c1C2=O)C[C@@](O)(C(C)=O)C[C@@H]3O[C@H]1C[C@H](N)[C@H](O)[C@H](C)O1,1.92 µM (active),
CN(C)CC/C=C1\c2ccccc2Sc2ccc(Cl)cc21,8.57 µM (active),
CC(=O)OCC1=C(C(=O)O)N2C(=O)[C@@H](NC(=O)Cc3cccs3)[C@H]2SC1,inactive,
CC(C)C(=O)Oc1ccc(CO)cc1[C@H](CCN(C(C)C)C(C)C)c1ccccc1,21.5 µM (active),
CCn1cc(C(=O)O)c(=O)c2cc(F)c(N3CCNC(C)C3)c(F)c21 (stereo unspecified),inactive,

Structure (SMILES),Potency,"activity, negative = inhibition"
CC(=O)[C@]1(O)Cc2c(O)c3c(c(O)c2[C@@H](O[C@H]2C[C@H](N)[C@H](O)[C@H](C)O2)C1)C(=O)c1ccccc1C3=O,2.15 µM (active),
Cc1nnc(C(=O)NC(C)(C)c2nc(C(=O)NCc3ccc(F)cc3)c(O)c(=O)n2C)o1,0.0038 µM (active),
C[C@]12CC[C@H](O)C[C@H]1CCC1C2CC[C@]2(C)[C@@H](c3ccc(=O)oc3)C[C@H]3O[C@]132 (stereo partly specified),4.82 µM (active),
Nc1ccn([C@@H]2O[C@H](CO)[C@@H](O)C2(F)F)c(=O)n1,0.136 µM (active),
CC(CN(C)C)CN1c2ccccc2CCc2ccccc21 (stereo unspecified),inactive,
C/C=C(/C)C(=O)O[C@H]1C(C)=CC23C(=O)C(C=C(CO)[C@@H](O)[C@]12O)[C@H]1[C@@H](C[C@H]3C)C1(C)C (stereo partly specified),inactive,
C=C(C)[C@H]1Cc2c(ccc3c2O[C@@H]2COc4cc(OC)c(OC)cc4[C@@H]2C3=O)O1,0.0108 µM (active),
COc1ccc2cc3[n+](cc2c1OC)CCc1cc2c(cc1-3)OCO2,8.57 µM (active),
O=c1[nH]c(=O)n([C@H]2C[C@H](O)[C@@H](CO)O2)cc1C(F)(F)F,2.41 µM (active),
CCCCCCCCCCCCCC[n+]1ccc(C)cc1,1.71 µM (active),
COc1cc(NS(C)(=O)=O)ccc1Nc1c2ccccc2nc2ccccc12,0.764 µM (active),
CCCCN=C(N)N=C(N)N,inactive,
COc1cc2nccc(Oc3ccc(NC(=O)C4(C(=O)Nc5ccc(F)cc5)CC4)cc3)c2cc1OC,15.2 µM (active),
Cc1c(N)nc(C(CC(N)=O)NCC(N)C(N)=O)nc1C(=O)NC(C(=O)NC(C)C(O)C(C)C(=O)NC(C(=O)NCCc1nc(-c2nc(C(=O)NCCCN[C@@H](C)c3ccccc3)cs2)cs1)C(C)O)C(O[C@@H]1O[C@@H](CO)[C@@H](O)[C@H](O)[C@@H]1O[C@H]1O[C@H](CO)[C@@H](O)[C@H](OC(N)=O)[C@@H]1O)c1cnc[nH]1 (stereo partly specified),0.764 µM (active),
CC[C@@]1(O)C(=O)OCc2c1cc1n(c2=O)Cc2c-1nc1ccccc1c2/C=N/OC(C)(C)C,0.0108 µM (active),

# Source: PubChem BioAssay AID1494156 (National Center for Advancing Translational Sciences (NCATS), 2020)
